Drawing on PubChem BioAssay (Tox21), this text covers Potency and outcome for 8 compounds.

Test [1] is described as follows: Nuclear factor erythroid 2-related factor 2/antioxidant responsive element (Nrf2/ARE) small molecule agonists: qHTS cell viability counter screen in human keratinocytes (AID 1919968; active = well fitted curve in the direction sought with a large enough effect in the repeat runs; an effect the other way counts as inactive or inconclusive; note: nearly all actives have a fitted effect of over 55% in size; note: potency is the fitted concentration of half-maximal effect). A digest of the protocol:
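Stably transfected HaCaT (KeratinoSens), 1,500/well. Test agents in DMSO were applied for 23 h, 37 C/5% CO2. CellTiter-Fluor was incubated 1 h before the fluorescence read.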

Test [2] is described as follows: Nuclear factor erythroid 2-related factor 2/antioxidant responsive element (Nrf2/ARE) small molecule agonists: luciferase reporter gene qHTS assay in human keratinocytes (AID 1919969). Note: nearly all actives have a fitted effect of over 35% in size. Note: potency is the fitted concentration of half-maximal effect.
Test [3] concerns the target Gonadotropin-releasing hormone receptor (Homo sapiens) (UniProt P30968). Put plainly: Human gonadotropin-releasing hormone receptor (GnRHR) small molecule agonists, calcium flux assay in GnRHR-HEK293 cells (AID 1920063). Note: nearly all actives have a fitted effect of over 35% in size. In outline: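 Stable human GnRHR HEK293 line. 18 h plating, then calcium dye for 1 h at 37 C. Agonist-mode compound addition from DMSO stocks; fluorescence monitored 3 min.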

Test [4] deals with KiSS-1 receptor (Homo sapiens) (UniProt Q969F8). Description: Human kisspeptin (KISS1R) small molecule agonists, calcium flux assay in KISS1R-HEK293 cells (AID 1920064; active = well fitted curve in the direction sought with a large enough effect in the repeat runs; an effect the other way counts as inactive or inconclusive). A digest of the protocol:
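After overnight (18 h) culture at 37 C/5% CO2, human KISS1R-HEK293 cells received calcium dye for 1 h, then test compound; emission at 540 nm (excitation 480 nm) was tracked for 3 min.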

Test [5] is described as follows: G protein-coupled receptor (GPCR) small molecule agonists, calcium flux assay: HEK293 wild type cell line counter screen (AID 1920065). In outline:
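Following 18 h incubation at 37 C/5% CO2, plates got calcium dye for 1 h; compounds, ATP or DMSO were then pinned in and fluorescence followed kinetically (480/540 nm).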

Test [6] in a line: p53 small molecule agonists, cell-based qHTS assay with rat liver microsomes (AID 1963578). In outline:
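Read-out is beta-lactamase reporter fluorescence (LiveBLAzer, 2 h, room temperature, dark) in p53RE-bla cells treated 16 h at 37 C with compound, rat liver microsomes and NADPH, both 0.5 mg/mL final.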

Test [7] can be described thus: p53 small molecule agonists, cell-based qHTS assay with human liver microsomes: qHTS cell viability counter screen (AID 1963579). Note: nearly all actives have a fitted effect of over 45% in size. In outline: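 Cells carrying the p53 response-element beta-lactamase reporter are treated for 16 h at 37 C with test compounds in the presence of human liver microsomes and NADPH (both 0.5 mg/mL final); ATP-based CellTiter-Glo luminescence then reports viability.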

Test [8] can be described thus: p53 small molecule agonists, cell-based qHTS assay with rat liver microsomes: qHTS cell viability counter screen (AID 1963580). Note: nearly all actives have a fitted effect of over 45% in size. In outline:
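Luminescent ATP readout (CellTiter-Glo, 30 min at room temperature) reports viability of p53RE-bla HCT-116 cells after 16 h at 37 C with test compounds under metabolic activation by rat liver microsomes and NADPH at 0.5 mg/mL final each.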

Test [9] in a line: p53 small molecule agonists, cell-based qHTS assay (AID 1963582; active = well fitted activation curve with a large enough effect in the signal ratio in the repeat runs, not every such curve was filed as active; the % refers to the signal ratio; note: potency is the fitted concentration of half-maximal effect). In outline:
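Measured: fluorescence from cleaved LiveBLAzer substrate. System: p53RE-bla cells, 16 h compound treatment at 37 C, 2 h substrate step at room temperature.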

The nature of test [10]: cAMP Responsive Elements (CRE) small molecule agonists, cell-based qHTS assay (AID 1963590). A digest of the protocol: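 Test agents in DMSO were incubated 3 h at 37 C/5% CO2 with CRE-bla HEK 293T cells seeded 18 h earlier; LiveBLAzer B/G FRET substrate was added and read after 2 h at room temperature.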
A short description of test [11]: cAMP Responsive Elements (CRE) small molecule antagonists, cell-based qHTS assay (AID 1963591; active = well fitted inhibition curve with a large enough effect in the signal ratio in the repeat runs, not every such curve was filed as active; the % refers to the signal ratio). A digest of the protocol: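 Reporter line CRE-bla HEK 293T in dialyzed-FBS DMEM; cells preincubated 18 h, treated 3 h with compound plus NKH477 (0.25 uM final); LiveBLAzer FRET, 2 h RT.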
For test [12], the target named is Beta-2 adrenergic receptor (Homo sapiens) (UniProt P07550). Description: Adrenergic beta2 receptor (ADRB2) small molecule antagonists, cell-based qHTS assay (AID 1963592). Note: series mostly up to about 92 µM; nearly all actives have a fitted effect of over 50% in size. In outline:
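Assay format: CHO-ADRB2 cells, 18-20hr seeding at 37C/5% CO2, then compound plus 1nM isoproterenol agonist mix for 0.5hr RT. Homogeneous time-resolved fluorescence cAMP detection after 1hr, expressed as 665/615 nm ratio.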

Test [13] shares this target. Description: Adrenergic beta2 receptor (ADRB2) small molecule agonists, cell-based qHTS assay (AID 1963593).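 Note: CHO cells stably overexpressing human ADRB2.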 In outline:
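CHO cells stably over-expressing ADRB2 were plated overnight at 37C, then dosed with compounds plus a stimulation mix containing 100uM IBMX and 25uM Ro-20-1724 for 0.5hr at room temperature. cAMP was measured by HTRF competition, 1hr.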

Test [14] concerns the target D(2) dopamine receptor (Homo sapiens) (UniProt P14416). Description: Dopamine D2 receptor (DRD2) small molecule agonists, cell-based qHTS assay (AID 1963594). Note: nearly all actives have a fitted effect of over 35% in size. In outline: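 HEK293 cells stably expressing DRD2 were cultured 24 h at 37 C, then given Ro20-1724 (0.1 mM final) and compounds for 10 min at room temperature. NKH477 (200nM) was then added for 30 min. cAMP was read by HTRF.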

Test [15] shares this target. Description: Dopamine D2 receptor (DRD2) small molecule antagonists, cell-based qHTS assay (AID 1963595; active = well fitted inhibition curve with a large enough effect in the signal ratio in the repeat runs, with a control signal flat; the % refers to the signal ratio). A digest of the protocol: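 Stable D2 receptor HEK293 line, 24 h after seeding. Compound preincubated 10 min, then quinpirole (12 nM) with forskolin analogue NKH477 (200 nM), 30 min, room temperature. Detection by time-resolved FRET of cAMP.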
Test [16] has as its target 5-hydroxytryptamine receptor 2A (Homo sapiens) (UniProt P28223). Description: 5-hydroxytryptamine receptor 2A (HTR2A) small molecule agonists, cell-based qHTS assay (AID 1963587). Note: nearly all actives have a fitted effect of over 30% in size. In outline:
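HTR2A-CHO cells, plated 18 h at 37 C/5% CO2, dye-loaded 1 h at 37 C; compounds in DMSO added by pin tool (agonist mode). Intracellular calcium flux read as kinetic fluorescence on FDSS over 2 min at 1 s intervals.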

The target of test [17] is Muscarinic acetylcholine receptor M1 (Homo sapiens) (UniProt P11229). Put plainly: Cholinergic receptor muscarinic 1 (CHRM1) small molecule antagonists, cell-based qHTS assay (AID 1963588). Note: nearly all actives have a fitted effect of over 40% in size. A digest of the protocol: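 Compounds were tested at 15 concentrations in three independent runs. Dye-loaded CHRM1-CHO cells were exposed 5 min at room temperature before stimulation by acetylcholine added at 50nM. Intracellular calcium was read kinetically on FDSS for 3 min.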
Muscarinic acetylcholine receptor M1 (Homo sapiens), sequence (P11229 whole entry, looked up): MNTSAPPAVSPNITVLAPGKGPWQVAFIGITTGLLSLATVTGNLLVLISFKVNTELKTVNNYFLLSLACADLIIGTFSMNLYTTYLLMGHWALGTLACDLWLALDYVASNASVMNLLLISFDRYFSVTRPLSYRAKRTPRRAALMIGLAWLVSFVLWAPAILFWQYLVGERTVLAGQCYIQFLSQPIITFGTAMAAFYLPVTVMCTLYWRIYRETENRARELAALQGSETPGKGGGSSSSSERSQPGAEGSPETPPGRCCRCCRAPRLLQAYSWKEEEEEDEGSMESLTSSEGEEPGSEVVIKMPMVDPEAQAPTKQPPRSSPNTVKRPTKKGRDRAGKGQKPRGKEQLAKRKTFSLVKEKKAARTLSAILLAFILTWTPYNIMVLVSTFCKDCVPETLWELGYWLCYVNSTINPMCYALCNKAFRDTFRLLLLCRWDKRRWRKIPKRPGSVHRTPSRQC

The target of test [18] is 5-hydroxytryptamine receptor 2A (Homo sapiens) (UniProt P28223). Description: 5-hydroxytryptamine receptor 2A (HTR2A) small molecule antagonists, cell-based qHTS assay (AID 1963586). Note: nearly all actives have a fitted effect of over 45% in size. A digest of the protocol:
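CHO cells stably expressing human HTR2A were plated for 18 h at 37 C, then loaded with calcium dye for 1 h. Compounds were preincubated 5 min at room temperature before DOI (4 nM solution) was added. Kinetic fluorescence was read for 3 min.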

In test [19] the target is Muscarinic acetylcholine receptor M1 (Homo sapiens) (UniProt P11229). Description: Cholinergic receptor muscarinic 1 (CHRM1) small molecule agonists, cell-based qHTS assay (AID 1963589). Note: nearly all actives have a fitted effect of over 35% in size. In outline:
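Kinetic fluorescence (1 s intervals) of calcium-sensitive dye in human M1 CHO cells after compound addition; cells pre-incubated 18 h at 37 C/5% CO2 and dye-loaded 1 h.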

The nature of test [20]: p53 small molecule agonists, cell-based qHTS assay: qHTS cell viability counter screen (AID 1963581). Note: nearly all actives have a fitted effect of over 45% in size. A digest of the protocol:
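qHTS counter screen: 16 h compound exposure at 37 C of p53RE-bla HCT-116 cells (4,000 per well, seeded 5 h prior), cell viability by ATP luminescence.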

A number with no mark means an inactive call. Inconclusive results are not listed. Activity calls are given as the source filed them. Unless noted, calls come from the whole dose curve.

D(2) dopamine receptor (Homo sapiens), sequence (P14416 whole entry, looked up): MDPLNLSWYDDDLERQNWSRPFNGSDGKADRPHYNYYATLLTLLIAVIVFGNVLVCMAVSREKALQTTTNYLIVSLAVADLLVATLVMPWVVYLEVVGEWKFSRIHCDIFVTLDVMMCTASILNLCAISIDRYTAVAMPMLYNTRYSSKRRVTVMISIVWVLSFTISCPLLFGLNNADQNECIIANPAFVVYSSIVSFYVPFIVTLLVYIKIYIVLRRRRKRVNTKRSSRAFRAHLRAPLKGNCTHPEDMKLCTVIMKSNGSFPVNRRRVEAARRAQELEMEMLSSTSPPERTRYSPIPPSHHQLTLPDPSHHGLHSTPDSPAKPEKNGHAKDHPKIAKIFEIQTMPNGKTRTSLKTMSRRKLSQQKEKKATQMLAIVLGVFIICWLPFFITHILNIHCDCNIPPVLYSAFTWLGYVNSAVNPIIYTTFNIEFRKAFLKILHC
KiSS-1 receptor (Homo sapiens), sequence (Q969F8 whole entry, looked up): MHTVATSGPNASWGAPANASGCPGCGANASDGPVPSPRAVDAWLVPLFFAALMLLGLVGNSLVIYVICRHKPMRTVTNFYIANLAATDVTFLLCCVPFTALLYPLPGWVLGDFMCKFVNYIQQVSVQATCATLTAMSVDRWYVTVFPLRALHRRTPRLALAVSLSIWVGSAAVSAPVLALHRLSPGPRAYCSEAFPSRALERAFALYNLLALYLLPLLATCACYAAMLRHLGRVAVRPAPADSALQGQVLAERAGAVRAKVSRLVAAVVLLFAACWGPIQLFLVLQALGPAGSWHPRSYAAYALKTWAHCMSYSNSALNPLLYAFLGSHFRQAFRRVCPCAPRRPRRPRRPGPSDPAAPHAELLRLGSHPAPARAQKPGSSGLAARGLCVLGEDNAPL
Beta-2 adrenergic receptor (Homo sapiens), sequence (P07550 whole entry, looked up): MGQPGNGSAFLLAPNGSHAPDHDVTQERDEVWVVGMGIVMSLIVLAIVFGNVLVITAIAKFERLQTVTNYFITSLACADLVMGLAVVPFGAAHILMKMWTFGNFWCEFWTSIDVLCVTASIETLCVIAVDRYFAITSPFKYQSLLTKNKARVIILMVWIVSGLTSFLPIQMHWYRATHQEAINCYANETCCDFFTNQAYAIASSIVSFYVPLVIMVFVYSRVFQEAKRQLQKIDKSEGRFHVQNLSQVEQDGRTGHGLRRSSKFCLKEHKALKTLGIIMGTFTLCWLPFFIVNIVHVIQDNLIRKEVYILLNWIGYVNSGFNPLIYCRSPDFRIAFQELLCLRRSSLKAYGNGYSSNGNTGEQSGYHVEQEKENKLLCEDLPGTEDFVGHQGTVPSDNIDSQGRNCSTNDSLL
5-hydroxytryptamine receptor 2A (Homo sapiens), sequence (P28223 whole entry, looked up): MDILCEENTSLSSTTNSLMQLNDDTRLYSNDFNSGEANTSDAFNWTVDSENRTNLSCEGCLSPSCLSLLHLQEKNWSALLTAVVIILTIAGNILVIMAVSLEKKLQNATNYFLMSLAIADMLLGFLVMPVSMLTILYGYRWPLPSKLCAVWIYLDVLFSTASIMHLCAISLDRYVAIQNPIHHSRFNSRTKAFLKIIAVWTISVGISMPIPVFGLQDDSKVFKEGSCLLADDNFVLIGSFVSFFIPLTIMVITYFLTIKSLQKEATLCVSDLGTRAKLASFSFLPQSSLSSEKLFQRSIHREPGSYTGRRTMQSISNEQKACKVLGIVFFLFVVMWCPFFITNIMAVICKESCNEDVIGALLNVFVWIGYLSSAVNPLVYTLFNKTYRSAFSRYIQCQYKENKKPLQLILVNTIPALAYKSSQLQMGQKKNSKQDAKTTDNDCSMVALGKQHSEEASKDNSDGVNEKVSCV
Gonadotropin-releasing hormone receptor (Homo sapiens), sequence (P30968 whole entry, looked up): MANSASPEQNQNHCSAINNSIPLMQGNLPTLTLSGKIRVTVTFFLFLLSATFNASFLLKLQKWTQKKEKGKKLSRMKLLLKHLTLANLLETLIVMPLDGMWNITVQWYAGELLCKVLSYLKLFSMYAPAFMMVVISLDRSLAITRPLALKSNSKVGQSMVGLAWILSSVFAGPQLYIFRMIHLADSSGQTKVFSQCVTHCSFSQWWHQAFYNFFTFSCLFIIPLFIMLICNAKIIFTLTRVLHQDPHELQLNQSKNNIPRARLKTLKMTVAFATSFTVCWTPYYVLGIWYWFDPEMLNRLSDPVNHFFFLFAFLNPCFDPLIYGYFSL

In the case of `O=NN(CCCl)C(=O)NCCCl`, the Potency entry in test [1], in test [2], in test [3], in test [6], in test [7] and in test [8] was “inactive” throughout. Also, the Potency result in test [9], in test [10], in [11], in test [12], in test [13] and in test [14] was “inactive” each time. In addition, the Potency result in [15] was “inactive”. The outcome in test [4] and in test [5] was inactive.

In the case of `CC(CN1CC(=O)NC(=O)C1)N1CC(=O)NC(=O)C1` (centres undefined), the Potency result in [1], in test [2], in [3], in test [6], in test [7] and in [8] was “inactive” in each case. Also, the Potency result in test [16], in [17], in [10], in [11], in test [13] and in [14] was “inactive” each time. Further, the Potency result in test [15] was “inactive”. Also, the result in test [4] and in [5] was inactive. The Potency in [9] was 19.9 µM (active).

For the compound `C=C1C(CCl)(CCl)C2(Cl)C(Cl)C(Cl)C1(Cl)C2(Cl)Cl` (centres undefined), the Potency was 38.1 µM (active) in [1] and 15.2 µM (active) in test [2]. In addition, the Potency entry in [3], in test [6], in [18], in test [16], in [19] and in test [13] was “inactive” each time. The outcome in test [4] and in test [5] was inactive.

On to `Cc1ccc(-n2nc(C(C)(C)C)cc2NC(=O)Nc2ccc(OCCN3CCOCC3)c3ccccc23)cc1`, for which the Potency result in test [1], in test [2], in test [3], in test [6], in test [7] and in test [8] was “inactive” throughout. Further, the Potency result in test [20], in [18], in test [16], in test [17], in test [19] and in [14] was “inactive” throughout. Besides, in test [15], the Potency result was “inactive”. For the same compound, the outcome in test [4] and in test [5] was inactive.

For the compound `NCC1CCC(C(=O)Oc2ccc(CCC(=O)O)cc2)CC1` (centres undefined), the Potency result in test [1], in test [2], in test [3], in test [6], in test [8] and in test [20] was “inactive” throughout. The Potency entry in [9], in test [10], in test [11], in test [12] and in test [15] was “inactive” throughout. Besides, the result in test [4] and in [5] was inactive.

Consider `O=C1OCc2ccccc21`, for which the Potency result in [1], in [2], in test [3], in [6], in test [7] and in test [20] was “inactive” in each case. For the same compound, the Potency result in test [9], in [17], in test [19], in test [10], in test [11] and in test [12] was “inactive” in each case. In addition, the Potency result in [13], in test [14] and in test [15] was “inactive” throughout. The result in test [4] and in [5] was inactive.

`CCCCCCCCCCCC(C)=O`: the Potency result in [1], in test [2], in test [3], in test [6], in test [7] and in test [8] was “inactive” in each case. In addition, the Potency result in test [9], in [18], in [16], in test [17], in test [19] and in [11] was “inactive” each time. For the same compound, the Potency entry in test [12], in test [13], in test [14] and in test [15] was “inactive” throughout. Besides, the result in [4] and in test [5] was inactive.

In the case of `CN=C(NC#N)Nc1ccc(C2=NNC(=O)CC2C)cc1` (centres undefined), the Potency result in test [1], in test [2], in test [3], in test [6], in [7] and in test [20] was “inactive” each time. The Potency entry in test [18], in test [16], in test [17], in test [10], in test [11] and in test [12] was “inactive” throughout. For the same compound, the Potency entry in test [15] was “inactive”. Besides, the outcome in [4] and in test [5] was inactive.
